Assay results taken from PubChem BioAssay.

System: XIP peptide (Xip251-270) binding
Assay: small-molecule binders of XIP peptide, primary screen, biochemical, small-molecule microarray, fluorescence 635/667 nm, 0.1 µg/mL protein (AID 1182)
Details: fluorescent protein binding, 635 nm, higher = more signal, called active from +8 up or from −8 down

Composite z-score, inactive:
CCOC(=O)[C@H](CC(C)C)NC(=O)CCC1CC(OC(=O)NCCc2ccc(F)cc2)CC2(CCCC(COC(=O)NCC3CCCCC3)O2)O1 (some centres not stated) -0.0257
O=C1C[C@@H](O)[C@@H](O)[C@@H]2[C@@H]3C(=O)N(C[C@@H]4CCCO4)C(=O)[C@@H]3CC[C@@H]12 0.74
CCN1C(=O)[C@H]2[C@H]3[C@H](O)[C@H](O)CC(=NNC(=O)OCc4ccc(OC)cc4)[C@@H]3CC[C@H]2C1=O 0.0729
C#CCCCON=C1C[C@@H](O)[C@@H](O)[C@@H]2[C@@H]3C(=O)N(Cc4ccccc4)C(=O)[C@@H]3CC[C@@H]12 -0.186
CC(C)CON=C1[C@H]2CCn3c(=O)n(Cc4cc5c(cc4Cl)OCO5)c(=O)n3[C@H]2[C@H](O)[C@@H]2O[C@H]12 0.26
O=C1[C@H]2[C@H]3[C@H](O)[C@H](O)CC(=NOCc4ccccc4)[C@@H]3CC[C@H]2C(=O)N1Cc1ccc2c(c1)OCO2 0.135
Cc1cc2c(c(=O)o1)[C@@H](O)[C@H]1O[C@H]1C2=O -0.483
CC(C)CON=C1C[C@@H](O)[C@@H](O)[C@@H]2[C@@H]3C(=O)N(c4ccc(F)cc4F)C(=O)[C@@H]3CC[C@H]12 0.0163
CON=C(C)CCC(=O)OC[C@H]1O[C@H](c2ccccc2)C=C[C@@H]1Oc1ccc(OC)cc1 0.103
C#CCCCON=C1[C@H]2CCn3c(=O)n(C)c(=O)n3[C@H]2[C@H](O)[C@@H]2O[C@H]12 -0.158
C[C@@H]1CC[C@H]2C(=O)O[C@@H](Cc3ccccc3)CN2[C@H]1c1ccc(Br)cc1 0.128
CC(C)CON=C1C[C@@H](O)[C@@H](O)[C@@H]2[C@@H]3C(=O)N(c4cccc(Oc5ccccc5)c4)C(=O)[C@@H]3CC[C@@H]12 -0.347
COc1ccc(O[C@H]2C=C[C@@H](c3ccccc3)O[C@@H]2COC(=O)CCC(C)=NO[C@@H]2O[C@H](COC(C)=O)[C@@H](OC(C)=O)[C@H](OC(C)=O)[C@H]2OC(C)=O)cc1 0.427
C=CC[C@@H]1C=C[C@H](ON=C(C)CCC(=O)OC[C@H]2O[C@H](C#Cc3ccccc3)C=C[C@@H]2Oc2ccc(C)cc2)[C@@H](CO)O1 1.18
CO[C@H]1COC(=O)[C@@H](C)COC(=O)[C@H](COCc2ccccc2)NC(=O)CC=C[C@H]1C -0.0299
COc1cccc([C@H]2Oc3ccc(OC)cc3C(=NOC[C@@H](O)COCc3ccco3)[C@@H]2O)c1 0.252
CC(C)(C)N1C(=O)[C@H]2[C@H]3[C@H](O)[C@H](O)CC(=O)[C@H]3CC[C@H]2C1=O 0.596
CC(C)=CCCC(C)=CCON=C1C[C@@H](O)[C@@H](O)[C@@H]2[C@@H]3C(=O)N(C[C@@H]4CCCO4)C(=O)[C@@H]3CC[C@H]12 0.243
CCCNC(=O)OC[C@H]1O[C@H](CCON=C(C)CCC(=O)OC[C@H]2O[C@H](c3ccccc3)C=C[C@@H]2Oc2ccc(OC)cc2)C=C[C@@H]1Oc1ccc(OC)cc1 0.146
O=C1[C@H]2[C@H]3[C@H](O)[C@H](O)CC(=NOC[C@@H](O)COCc4ccco4)[C@H]3CC[C@H]2C(=O)N1Cc1ccccc1 -0.227
O=c1n(-c2ccccc2)c(=O)n2n1CC[C@@H]1C(=NOCc3ccccc3)[C@H]3O[C@H]3[C@@H](O)[C@@H]12 -0.368
CO[C@H]1COC(=O)[C@@H]2CCCN2C(=O)CC=C[C@@H](C)[C@H](OC)COC(=O)[C@@H](OCc2ccccc2)C=C[C@@H]1C 0.0932
CC(=O)Nc1ccc([C@@H]2N[C@H](C(=O)O)CC[C@H]2C)cc1 -0.0813
COC(=O)CC=C[C@@H](C)[C@H](OCc1cccc(-c2ccccc2)c1)C1CCCCC1 0.704
COC(=O)CC=C[C@@H](C)[C@@H](C=NOC[C@H]1O[C@H](c2ccccc2)C=C[C@@H]1Oc1ccc(OC)cc1)OC 0.0079
CCOC(=O)CCN1C(=O)[C@H]2[C@H]3[C@H](O)[C@H](O)CC(=NNC(=O)OCc4ccccc4)[C@@H]3CC[C@H]2C1=O 0.0651
COc1ccc(COC(=O)NN=C2C[C@@H](O)[C@@H](O)[C@@H]3[C@@H]4C(=O)N(c5cccc(Oc6ccccc6)c5)C(=O)[C@@H]4CC[C@@H]23)cc1 -0.378
